Bioassay records: PubChem, Broad Institute
Only some compounds are listed: those with a hit (about 4% of all), similar ones and a draw of the others.
TRPM1 prom inh: reduces MITF-dependent TRPM1 promoter luciferase signal. hit rate 0.83% among 330,000. inhibition, % at 12.5 µM. SK-MEL-5 TRPM1 promoter luciferase, 24 h;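 active = mean inhibition across replicates of 60% or more, whatever share of single replicates reaches that level; inconclusive = some that reach 60%, reason not given; inactive = mean inhibition across replicates below 60%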
esBAF inh: SWI/SNF esBAF complex inhibition. reporter increase, % at 12.5 µM. mouse ES cells, Bmi1-luciferase knock-in reporter, 24 h; 100% = twice the neutral-well signal. hit rate 2% among 350,000; in the data active = activation above about 40%; inconclusive = no clear call, values can overlap the other calls;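 also: 0% = median of the plate's neutral control wells and 100% = double that signal; a rise in the Bmi1 reporter signal indicates esBAF inhibition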
Wnt act: activators of Wnt/beta-catenin signaling | activation, % at 9.35 µM | Wnt/beta-catenin reporter cell assay, activator, plate reader | hit rate 1.2% among 300,000; in the data active = activation above about 30%, passing the limit was not always enough; inconclusive = no clear call, values can overlap the other calls;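 also: 0% = neutral control wells and 100% = positive control wells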
MITF TRPM1 HTS: increases MITF-driven TRPM1 promoter luciferase signal; SK-MEL-5 TRPM1-promoter luciferase, 24 h; % of positive control, neutral wells = 0; activation, % at 12.5 µM; hit rate 0.75% among 300,000; AID 588334;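 active = mean activation of at least 80% with every replicate also reaching 80%; inconclusive = mean reaches 80% but some replicate falls short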;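 also: 0% = neutral control wells and 100% = parthenolide positive control wells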
C2C12 statin: protects C2C12 myotubes from simvastatin toxicity. hit rate 0.78% among 330,000. ATP luminescence, 48 h; scaled: DMSO 0, geranylgeraniol control 100. AID 602340. rescue of ATP level, % at 7.49 µM;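 active = mean ATP rescue above about 67%, or every replicate alone reaching that limit, limit read from the data, passing the limit was not always enough; inconclusive = no clear call, values can overlap the other calls; inactive = mean under the limit and some replicate under it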;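 also: myotubes were challenged with 10 µM simvastatin during compound exposure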
LMP1 NFkB inh: Epstein-Barr LMP1 NF-kappaB reporter inhibition. inhibition, % at 12.5 µM. LMP1-induced NF-kappaB luciferase reporter cells, luminescence. hit rate 0.69% among 350,000. AID 504558; in the data active = inhibition above about 41%; inconclusive = no clear call, values can overlap the other calls;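 also: 0% = neutral control wells and 100% = reference inhibitor control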
* = called active by the depositor; ? = inconclusive; nt = no result shown.

SMILES | TRPM1 prom inh | esBAF inh | Wnt act | MITF TRPM1 HTS | C2C12 statin | LMP1 NFkB inh
CC(=O)Nc1ccc(-c2nc3cc(Cl)ccc3o2)cc1 | -78.1 | 7.3 | 17.7 | nt | -7.3 | -10.8
O=C(NCCc1ccccc1)C1CCN(C(=O)c2sccc2-n2cccc2)CC1 | nt | 5.6 | -0.6 | nt | 0.3 | 2.7
CC(C)(C)S(=O)(=O)N1C[C@@H]2C(=C(CCO)C[C@@H]3C(=O)N(c4ccccc4)C(=O)[C@@H]32)[C@H]1CCO | nt | nt | -2.3 | nt | nt | nt
Cc1cc(C(C)(C)C)cc(C)c1Cn1c2[n+](c3ccc(C(F)(F)F)cc31)CCCCC2 | 84.2* | nt | -2.7 | -83.8 | nt | 0.2
Cc1cc(C)n2nc(SCc3nnc(SCc4ccccc4Cl)s3)nc2n1 | -13.1 | 1.0 | -0.2 | 15.3 | 5.4 | 3.3
CN(C)Cc1cc(C(C)(C)C)cc(N2CCOCC2)c1O | 9.6 | 5.9 | -4.6 | -6.0 | -1.6 | 68.4*
CC(=O)OC1COC(n2c(O)c(N=NC(N)=S)c3ccccc32)C(OC(C)=O)C1OC(C)=O (stereo unspecified) | -2.5 | -4.5 | -0.7 | nt | -3.9 | -7.2
Cc1ccc(C2(C)NC(=O)N(CC(=O)Nc3ccc(-c4nc5ccc(C)cc5s4)cc3)C2=O)cc1 (stereo unspecified) | -57.8 | nt | 37.6* | 59.0 | nt | -20.3
O=C(N/N=C/c1cc(Br)ccc1O)C(=O)Nc1ccccc1OC(F)(F)C(F)F | 65.5* | -45.0 | nt | -65.0 | 19.0 | 30.4
CCCNC(=O)OCCC12CC3CC(CC(C3)C1)C2 | -55.3 | 55.6* | ? | 59.2 | -1.0 | 8.3
O=C(NCCCN1CCN(c2ccc(F)cc2)CC1)C1CCCN(c2ncnc3c2nc2n3CCCCC2)C1 (stereo unspecified) | 15.0 | 7.1 | -1.9 | -12.1 | 33.0 | 9.4
CC(CN1CCOCC1)OC(=O)c1cccs1 (stereo unspecified) | -0.7 | -3.6 | nt | -0.7 | -2.2 | 3.1
CCCC(=O)NC(NC(=S)Nc1c(C)n(C)n(-c2ccccc2)c1=O)C(Cl)(Cl)Cl (stereo unspecified) | 3.2 | -7.4 | -0.5 | 1.0 | 0.7 | 0.1
CCc1nc2c(OCc3ccc(F)cc3)cccn2c1N(C)C(=O)c1ccc(C)cc1 | nt | 0.3 | -6.2 | nt | 4.9 | nt
Cc1c(C(=O)N2CCCCCC2(C)C(=O)NCC(C)C)oc2ccccc12 (stereo unspecified) | nt | 3.2 | -0.8 | nt | 15.0 | nt
CC(C)C(OC(=O)c1ccccc1)c1nccc2ccccc12 (stereo unspecified) | -57.2 | 71.7* | 0.2 | 57.7 | 8.3 | -41.5
Cc1cc(Cl)c2oc(C(=O)N(C)C3CCOC3)c(C)c2c1 (stereo unspecified) | -69.0 | 41.9* | 27.5 | 69.3 | -1.7 | -10.3
O=C(C[C@@H]1C[C@H]2c3cc(NC(=O)Nc4ccc(C(F)(F)F)cc4)ccc3O[C@H]2[C@@H](CO)O1)NC1CCCCC1 | nt | -0.1 | nt | nt | 2.2 | nt
O=C(NC1CCCCC1)c1cc(-c2ccc(Cl)cc2)on1 | -69.8 | 49.2* | 9.5 | 67.4 | 10.1 | -16.9
O=C(/C=C/c1cccs1)Nc1nccs1 | -69.1 | nt | 8.9 | 67.6 | nt | -24.5
Cc1cc(Cl)ccc1OCc1cn2cccnc2n1 | -81.6 | nt | 16.4 | 82.5* | nt | -8.9
COc1ccc(CNc2ccc(Br)cc2)cc1 | -55.7 | nt | 43.4* | 57.5 | nt | -11.3
COc1ccc(CNC(=S)Nc2ccccc2F)cc1 | 6.4 | 9.8 | -0.6 | -6.4 | 15.2 | -13.9
O=C(N/N=C/c1ccccc1Cl)c1cccc(F)c1 | -81.3 | 52.7* | 39.9* | ? | 4.4 | -11.6
c1ccc(CCN(Cc2ccccc2)Cc2nc(C3CC3)no2)cc1 | -2.3 | nt | -2.4 | -4.3 | nt | 1.5
SMILES | TRPM1 prom inh | esBAF inh | Wnt act | MITF TRPM1 HTS | C2C12 statin | LMP1 NFkB inh
Cn1c(NCc2ccccc2)nc2cc(-c3ccccc3)sc2c1=O | nt | 32.7 | -0.6 | nt | 2.6 | nt
COc1cc(NC(=O)COc2ccccc2[N+](=O)[O-])ccc1NC(=O)c1cccs1 | 74.4* | 49.9* | 13.6 | -73.6 | -6.7 | -17.6
C(=N\Nc1nc2ccccc2[nH]1)/c1cccs1 | -59.4 | 67.5* | 50.8* | 58.2 | -12.5 | -37.8
Cc1cc2c([nH]c3ccccc32)c2c1OC(C)(C)C=C2 | -85.7 | 91.7* | 1.2 | 91.4* | -15.0 | -219.4
CCOC(=O)Cn1c(N2CCOCC2)nc2c1c(=O)[nH]c(=O)n2C | -0.9 | -6.3 | -2.7 | 1.0 | 118.4* | 2.2
Cc1cc2sc3nc(=O)n(-c4ccccc4)c(=O)n3c2cc1C | -109.8 | nt | 70.6* | nt | nt | -9.5
Cc1cc(C(=O)OCC(=O)N2CCOCC2)ccc1[N+](=O)[O-] | 6.6 | nt | -1.2 | -4.6 | nt | 2.6
Cc1ccc(-c2nnc(-c3ccc4ccccc4c3)o2)cc1 | -46.8 | 54.3* | 12.9 | 47.8 | 4.8 | -3.6
CCCCC(=O)NC(=S)Nc1cccc(NC(=O)CC)c1 | 13.9 | 17.2 | 0.6 | -11.6 | -4.6 | 7.1
c1ccc(CSc2ncn(-c3ccccc3)n2)cc1 | -79.5 | 45.3* | nt | 75.5 | 3.1 | -43.5
O=C(c1ccc(-n2cnnn2)cc1)N1CCOCC1 | -9.6 | -1.3 | nt | 10.0 | 18.1 | 5.2
CC1=NN(c2nc(N)nc(/C(C#N)=C/c3ccc([N+](=O)[O-])o3)n2)C(C)(C)C1 | 91.1* | nt | -5.8 | -91.1 | nt | 0.3
CN(C)CC(=O)Nc1ccc2c(c1)[C@@H]1C[C@H](CC(=O)NCc3ccccn3)O[C@H](CO)[C@@H]1O2 | nt | -1.9 | nt | nt | 3.3 | nt
Cc1nn(-c2ccccc2)c(N)c1N=Nc1cccnc1 | -98.9 | nt | 11.4 | 96.8* | nt | -34.0
O=C(CSc1ccc(Cl)cc1)N1CCN(c2c(Cl)cccc2[N+](=O)[O-])CC1 | -68.0 | ? | nt | 74.8 | 67.1* | -3.4
Cc1nc(-c2cc(-c3ccc(Cl)cc3)no2)cs1 | -8.0 | nt | 35.6* | 9.8 | nt | -23.2
CO[C@@]12[C@H](COC(N)=O)C3=C(C(=O)C(C)=C(N)C3=O)N1C[C@@H]1N[C@@H]12 | 3.7 | -6.6 | 0.8 | -6.1 | 2.2 | 4.6
CCOC(=O)C(NCc1ccccc1)(NC(=O)c1ccccc1)C(F)(F)F (stereo unspecified) | 5.1 | -4.6 | -9.7 | -8.0 | -1.0 | 2.9
COc1ccc(Cc2nnc(N/N=C/c3ccc(O)cc3)[nH]c2=O)cc1OC | 59.1 | nt | nt | -57.5 | nt | 60.5*
CCn1c(SCC(=O)NCc2cccs2)nnc1-c1ccncc1 | -2.5 | -3.2 | -4.0 | 3.9 | 10.0 | -4.0
O=C(C#Cc1ccccc1)c1cccc([N+](=O)[O-])c1 | 102.0* | 4.7 | -0.8 | -100.4 | -255.9 | 39.3
O=C(Nc1ccc(C(F)(F)F)cc1)C1CCCN1S(=O)(=O)c1cccc2cccnc12 (stereo unspecified) | 14.6 | 2.9 | nt | -12.9 | -4.0 | 3.4
O=C(NC1CCCC1)c1cccc(S(=O)(=O)Nc2ccccc2F)c1 | -1.3 | -3.9 | -0.6 | 5.6 | 10.5 | 9.3
CC[C@H](C)[C@@H](CN[C@H](C)CNC)NCCC(c1ccccc1)c1ccccc1 | 89.9* | 7.7 | -9.9 | -89.5 | -35.7 | -53.0
CCC(=O)Nc1cccc(-c2ccc(N3CCN(C)CC3)nn2)c1 | -87.8 | 41.3* | nt | 85.0* | -5.5 | -20.6
CCc1nc2ccccc2n1CCc1ccccc1 | 5.0 | nt | -0.6 | -2.6 | nt | -5.8
